In article PMC12136788:
Positions count from the first letter of the chain named. Over roughly 5,800 sequences, “enrichment r” has its median near 0.68; the highest 2% begin near 11. The list comes from a sample in which the highest values are over-represented; it also holds similar and randomly drawn sequences.

B1: chr11:113276847:113276948:+|3pUTR|ENSG00000149294|msi1|FALSE|unique (ssRNA)
RNA: GGGAGUUCUACAGUCCGACGAUCAGAAGGGAAAAGCCAGCCCUUUGUAUAGAAAUUUUGCUUUUUUUUCCCUCAUUCUACUUUAGAACUGCAAGCUUGUGCACUGUGGAUGCGUGAAUAUUUUAGUGUGAAACGUGUUUUUGUCAACAGAGGAUUGAGCAUCA
B2: chr5:16663783:16663884:-|3pUTR|ENSG00000145555|msi1|FALSE|bound_elsewhere (ssRNA)
RNA: GGGAGUUCUACAGUCCGACGAUCUGAGGAUACAAAAUUCACAGAUGCUCAAGUCCCUGCUAUACAGUGGUAUAAUAUUUGCAUAGAACCUGCACACAUCUUUCCUUACCCUUUAAAUCAUCUCCAGGUUACAGAUACCUAGCACAACAGAGGAUUGAGCAUCA
B3: chr1:186359875:186359976:-|CDS|ENSG00000047410|msi1_unk|FALSE|overlapping (ssRNA)
RNA: GGGAGUUCUACAGUCCGACGAUCGGAAACUCAGGAUCAGUUGCUUUUGGAGAAACUAGAGAACAAAAGAAUUAAUAAGUACCUAGAUGAAAUAGUGAAAGAAGUGGAAGCCAAAGCACCAAUUUUGAAACGCCAGCGUGAGGACAACAGAGGAUUGAGCAUCA
B4: chr3:97755980:97756081:+|3pUTR|ENSG00000080224|unk|total|mutant (ssRNA)
RNA: GGGAGUUCUACAGUCCGACGAUCUAAUUAAAAAUCUCUUUCCUACCUUCCGUAAUUUGCCGGAUGAACUGUAUGCAUUCCGACCGAAAUUGCUUUUGUUAAAUUUACAUUUAAACACAUCUUCAUUCACUCCGAGAAGCCAUACAACAGAGGAUUGAGCAUCA
B5: chr1:32196777:32196878:+|3pUTR|ENSG00000084652|msi1|FALSE|unique (ssRNA)
RNA: GGGAGUUCUACAGUCCGACGAUCUUUGAAGCUAGUUCAUUGUCCUGCAGGUCCCUUCAUCUUCCAUACCUAGCCCACUCUUUUAGCCCUUACCUUAAAUCUCUCAGAUAAGUUGGUUCACAAAGAAUGUUAAGUACUGAAUCACAACAGAGGAUUGAGCAUCA
B6: chr2:223975255:223975490:-|3pUTR|ENSG00000135919|msi1|FALSE|bound_elsewhere (ssRNA)
RNA: GGGAGUUCUACAGUCCGACGAUCUUUAAAUUCUUUUCCCCCAUCCCCCUCCAAAGUCUUGAUAGCAAGCGUUAUUUUGGUGGUAGAAACGGUGAAAUCUCUAGCCUCUUUGUGUUUUUGUUGUUGUUGUUGUUGUUGUUUUAUCAACAGAGGAUUGAGCAUCA
B7: ENSG00000052841:stop:overlap|stop_codon|ENSG00000052841|stop_codon|NA|stop_codon (ssRNA)
RNA: GGGAGUUCUACAGUCCGACGAUCAGAACCGAAUCCAGACCAUCCAGUGUCACUUAAUGCUGAAGAAGGGACGGCGCUCUCCUUAGUGCACUUCUUCCUUCUCUCUUUCUCUUUACUCAUGCUCUAAAAAAAAAGAAUAAGAAACAACAGAGGAUUGAGCAUCA
B8: chr5:136174412:136174513:+|CDS|ENSG00000113658|unk|total|mutant (ssRNA)
RNA: GGGAGUUCUACAGUCCGACGAUCUAUGUUGGUGGAGAGGUGUAUGCGGAAUGCCUCAGUGACAGCAGCAUAUUUGUACAGAGCCGGAACUGCAACUUUCAUCAUGGCUUUCAUCCCACCACUGUCUGUAAGAUUCCCAGCAGCCAACAGAGGAUUGAGCAUCA
B9: chr13:110149936:110150037:-|3pUTR|ENSG00000187498|msi1|FALSE|unique (ssRNA)
RNA: GGGAGUUCUACAGUCCGACGAUCUUCUUGUAUUAUAAUUAAUUUUCUACCCCCAGAGAUAAAUGUUUGUUUAUAUCACUGUCUAGCUGUUUCAAAAUUUAGGUCCCUUGGUCUGUACAAAUAAUAGCAAUGUAAAAAUGGUUUCAACAGAGGAUUGAGCAUCA
B10: chr12:98549999:98550103:+|3pUTR|ENSG00000120802|unk|total|mutant (ssRNA)
RNA: GGGAGUUCUACAGUCCGACGAUCUGUUUCCCAUACUGUUUUCAGCCUUUUGUUUAUAAUCCGAAAUUGUGAGAAGCUUCAUUCCGUGUUUAAAAAUGUGGGGAGAUAAAUCAGACUUAACAUGUAUGUAAGAUCAAUUCACUUCAACAGAGGAUUGAGCAUCA
B11: chr11:10797513:10797714:-|3pUTR|ENSG00000110321|msi1_unk|FALSE|overlapping (ssRNA)
RNA: GGGAGUUCUACAGUCCGACGAUCUUCUGCAUAAGGUUUUUUUGUAGUGUAAUGUCUUAAUCAUAGUCUACCAUCAAAUAUUUUAGGAGUAUCUUUAAUGUUUAGAUAGUAUAUUAGCAGCAUGCAAUAAUUACAUCAUAAGUUCAACAGAGGAUUGAGCAUCA
B12: chr12:98549999:98550103:+|3pUTR|ENSG00000120802|unk|FALSE|unique (ssRNA)
RNA: B10 RNA with C60U, C61A, C83U, C84A
B13: chr12:909583:909684:+|3pUTR|ENSG00000060237|unk|FALSE|bound_elsewhere (ssRNA)
RNA: GGGAGUUCUACAGUCCGACGAUCUAGCUCUGUCCUUUACUUAUUGAGACACUUUAACUUUUUCCUUUGUAUUUCCAUUGUAUUAGAUAAAUAAAUGUGAAUGUAAAAUUGUAUAAAUUACUGUACUUGAAUACUUCUGUUUCCCAACAGAGGAUUGAGCAUCA
B14: chrX:129805617:129805718:-|3pUTR|ENSG00000188706|msi1|FALSE|unique (ssRNA)
RNA: GGGAGUUCUACAGUCCGACGAUCUCUUUUCCCAUUAGAUAUAUGUAAGUAGUUGUAGUAGAGAUAAUAAUUGACAUUUCUCGUAGACUACCCAGAAACUUUUUUAAUACCUGUGCCAUUCUCAAUAAGAAUUUAUGAGAUGCCCAACAGAGGAUUGAGCAUCA
B15: chr2:24000049:24000165:+|3pUTR|ENSG00000173960|unk|FALSE|unique (ssRNA)
RNA: GGGAGUUCUACAGUCCGACGAUCGUAGCAUAUGACUGGAAACUAUAUUCAGUGCACUUUCUCCAAAAGACUACCCAGAAAAAUAGACUUAUUUUCAAAUACCAGUUAUCAAGAUAUAUUAAAUAGCUGUAUUGUUUAGAAUCUCAACAGAGGAUUGAGCAUCA
B16: chr8:116846039:116846140:-|3pUTR|ENSG00000164754|msi1|FALSE|bound_elsewhere (ssRNA)
RNA: GGGAGUUCUACAGUCCGACGAUCACAUUCAAUAUGAUGUGCCUGUAAACCAAGGAGUUUUCCCCGUUUGUAAAAAGACAUUGUAGAUAAUUGAAUGUUUGAUUUUAGAAAGGUCAUUAGUUUCUUGUUACACAUUUUGUUAGUCAACAGAGGAUUGAGCAUCA

These binders were tested against T1, UNK ZnF1-6 (called full-length) (human, UniProt Q9C0B0 30-357) (assay: nsRBNS (natural sequence RNA bind-n-seq); RBNS binding buffer (assumed for nsRBNS): 25 mM Tris pH 7.5, 150 mM KCl, 3 mM MgCl2, 0.01% Triton X-100, 500 ug/ml BSA, 20 U/ml SUPERase-In, 4 C; UNK is unkempt and MSI1 is Musashi-1; names of the RNAs are library labels; protein concentration not given here; high values mean tight binding).
T1 sequence: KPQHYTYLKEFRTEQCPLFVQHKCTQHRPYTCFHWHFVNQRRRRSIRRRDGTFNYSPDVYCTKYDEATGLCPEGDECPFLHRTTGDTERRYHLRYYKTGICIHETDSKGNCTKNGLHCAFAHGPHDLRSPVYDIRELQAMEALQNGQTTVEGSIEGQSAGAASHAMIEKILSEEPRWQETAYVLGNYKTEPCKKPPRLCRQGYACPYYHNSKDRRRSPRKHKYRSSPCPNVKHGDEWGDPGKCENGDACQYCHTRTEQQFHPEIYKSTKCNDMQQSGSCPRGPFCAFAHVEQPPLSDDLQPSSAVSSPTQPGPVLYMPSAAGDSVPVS

Binder	binding signal [enrichment R]
B1	1.38
B2	0.456
B3	4.28
B4	0.569
B5	1.19
B6	2.44
B7	0.995
B8	0.849
B9	119
B10	0.419
B11	1.96
B12	6.12
B13	12.7
B14	101
B15	3.33
B16	5.22
